Sampled rows, rich in hits. Any-hit rate of the full collection: about 1.2%.
NR5A2 inv ag: NR5A2 inverse agonism in reporter assay. inhibition, % at 3.6 µM. 360,000 compounds, 0.13% hits. AID 602396. HEK293T StAR-luciferase reporter, LRH-1 transfected, 24 h;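 active means inhibition above the mean inhibition of all tested compounds plus 3 SD, cut at about 73% in these data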;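 further: 0% = DMSO wells and 100% = reporter-only cells lacking LRH-1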
COUP-TFII inh: inhibitors of human COUP-TFII (NR2F2); inhibition, % at 8.6 µM; HEK293T NGFI-A luciferase reporter, luminescence; 370,000 compounds, 0.7% hits;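 active means inhibition above a per-plate cutoff, mean inhibition of test wells between control levels plus 3 SD, cut at about 38% in these data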;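 further: cells cotransfected with COUP-TFII expression vector driving the NGFI-A reporter; 0% = median of COUP-TF2 test wells and 100% = reporter-only cells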
NCOA2 inhibitor: human SRC2 (NCOA2) inhibition | HEK293 GAL4-SRC2 luciferase reporter, luminescence | inhibition, % at 9 µM | 370,000 compounds, 0.17% hits | AID 651957;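 active means inhibition above the mean inhibition of all tested compounds plus 3 SD, set per campaign, cut at about 52% in these data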;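 further: 0% = DMSO treated cells and 100% = cells given Gossypol at 36 µM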
Gli-Sufu block: Gli-Sufu pathway antagonism; Sufu-KO-LIGHT fibroblasts, Gli luciferase reporter luminescence; inhibition, % at 5 µM; 340,000 compounds, 0.74% hits; AID 588413;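 active means inhibition above about 55%, limit read from the data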;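 further: 0% = DMSO-treated cells and 100% = wells with medium but no cells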
NCOA1 inh: inhibits human SRC1 coactivator; HEK293 GAL4-SRC1 luciferase reporter, luminescence; 360,000 compounds, 0.12% hits; inhibition, % at 3.6 µM; Q15788;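 active means inhibition above the campaign mean plus 3 SD, with each screening campaign given its own cutoff, cut at about 60% in these data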;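 further: 0% = DMSO treated cells and 100% = gossypol at 36 µM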
NCOA3 inh: human NCOA3 inhibition. Q9Y6Q9. HEK293 GAL4-SRC3 luciferase reporter, luminescence. inhibition, % at 3.6 µM. 360,000 compounds, 0.17% hits. AID 588352;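 active means inhibition above a per-campaign cutoff, the mean of all compounds plus 3 SD, cut at about 60% in these data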;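 further: 0% = DMSO-treated cells and 100% = gossypol-treated cells at 36 µM; higher means less SRC3-driven luciferase light from the GAL4 reporter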
Target sequence (Q9Y6Q9 whole entry, looked up, the tested form may be a part): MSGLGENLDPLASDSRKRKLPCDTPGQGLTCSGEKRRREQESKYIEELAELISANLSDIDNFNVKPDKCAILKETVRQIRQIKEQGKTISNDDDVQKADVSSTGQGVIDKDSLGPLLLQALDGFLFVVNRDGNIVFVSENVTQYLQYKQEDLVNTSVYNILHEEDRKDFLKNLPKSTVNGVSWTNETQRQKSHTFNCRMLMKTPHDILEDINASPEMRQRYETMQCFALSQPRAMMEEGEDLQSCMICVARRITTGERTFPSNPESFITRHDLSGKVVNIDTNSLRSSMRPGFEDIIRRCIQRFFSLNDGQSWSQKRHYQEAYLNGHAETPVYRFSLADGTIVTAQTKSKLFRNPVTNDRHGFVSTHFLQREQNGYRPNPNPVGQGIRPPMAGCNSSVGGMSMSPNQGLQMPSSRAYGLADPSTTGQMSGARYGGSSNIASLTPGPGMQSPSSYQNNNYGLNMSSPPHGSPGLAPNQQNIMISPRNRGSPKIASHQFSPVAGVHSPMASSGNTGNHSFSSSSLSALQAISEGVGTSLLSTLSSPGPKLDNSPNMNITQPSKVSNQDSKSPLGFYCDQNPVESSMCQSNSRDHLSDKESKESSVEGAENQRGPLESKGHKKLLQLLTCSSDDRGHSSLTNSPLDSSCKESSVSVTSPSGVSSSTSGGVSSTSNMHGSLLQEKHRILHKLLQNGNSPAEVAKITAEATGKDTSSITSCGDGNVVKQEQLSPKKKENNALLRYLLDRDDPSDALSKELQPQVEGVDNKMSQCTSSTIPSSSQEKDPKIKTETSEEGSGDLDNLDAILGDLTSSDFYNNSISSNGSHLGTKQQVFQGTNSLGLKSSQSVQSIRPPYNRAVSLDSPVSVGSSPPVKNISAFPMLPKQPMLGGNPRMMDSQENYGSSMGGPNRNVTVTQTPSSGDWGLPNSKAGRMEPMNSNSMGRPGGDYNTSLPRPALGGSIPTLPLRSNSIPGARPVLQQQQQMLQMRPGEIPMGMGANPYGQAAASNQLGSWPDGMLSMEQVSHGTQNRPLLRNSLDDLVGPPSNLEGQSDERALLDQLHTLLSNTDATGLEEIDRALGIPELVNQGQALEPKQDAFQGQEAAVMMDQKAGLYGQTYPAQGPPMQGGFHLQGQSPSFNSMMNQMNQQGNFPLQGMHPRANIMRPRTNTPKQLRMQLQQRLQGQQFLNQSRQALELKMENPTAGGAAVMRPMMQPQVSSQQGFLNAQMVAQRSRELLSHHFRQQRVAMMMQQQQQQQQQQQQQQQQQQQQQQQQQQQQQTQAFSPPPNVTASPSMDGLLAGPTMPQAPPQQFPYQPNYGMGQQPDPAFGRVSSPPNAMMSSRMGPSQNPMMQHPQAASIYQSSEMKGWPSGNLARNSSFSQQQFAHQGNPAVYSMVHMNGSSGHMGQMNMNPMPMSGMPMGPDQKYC
Gli antag conf: confirmation of Gli-SUFU pathway antagonists; shares compounds with Gli-Sufu block; Sufu-KO-LIGHT cells, Gli luciferase reporter, luminescence; inhibition, % at 5 µM; 2,500 compounds, 40% hits; AID 602428;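 active means mean inhibition at 5 µM reaching about 45%, limit read from the data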;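 further: plate controls were DMSO-treated cells for no effect and wells lacking cells for full effect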
Gli cytotox: cytotoxic in Gli-SUFU antagonist counter-screen | shares compounds with Gli-Sufu block | Sufu-KO-LIGHT cells cytotoxicity, ATP luminescence | cytotoxicity, % at 5 µM | 2,500 compounds, 32% hits | AID 651994;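 active means mean cytotoxicity at 5 µM above about 25%, limit read from the data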;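 further: cells exposed to compound overnight for roughly 16 to 18 hours; plate controls were DMSO wells with cells for no effect and medium without cells for full effect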
Wnt3a counter: counter-screen for Gli-SUFU antagonists: Wnt3a reporter inhibition. shares compounds with Gli-Sufu block. Wnt-LIGHT cells, Wnt3a-driven luciferase reporter, luminescence. inhibition, % at 6.25 µM. 2,500 compounds, 20% hits;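 active means mean inhibition above about 25%, limit read from the data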
* hit, by the source's call; / = not tested or not shown; ! = not confirmed by another sample.

SMILES	NR5A2 inv ag	COUP-TFII inh	NCOA2 inhibitor	Gli-Sufu block	NCOA1 inh	NCOA3 inh	Gli antag conf	Gli cytotox	Wnt3a counter
O=C(Cc1ccc(Cl)cc1)N1CCN(c2ccccc2)CC1	-2	-5	-5	53	-28	5	23	13	-40
COc1ccccc1-c1cccc2[nH]c3c(c12)CCN1C(=O)[C@H]2[C@H](C)ON(C)[C@H]2C[C@@H]31	/	-28	-2	/	/	/	/	/	/
CCNC(=O)OC[C@H]1O[C@H](C#Cc2ccc(C(C)(C)C)cc2)C=C[C@H]1OC(C)=O	/	22	21	/	/	/	/	/	/
Cc1cc(=O)n2nc(N3CCCC(C(=O)NCCCN4CC(C)CC(C)C4)C3)sc2n1 (stereo not drawn)	-6	0	-1	60*	-11	12	22	12	-5
CCOc1cc(C=NN2CCN(Cc3ccc(C)cc3)CC2)ccc1O	/	1	2	/	/	/	/	/	/
O=c1cc(N2CCN(c3ccccc3)CC2)[nH]c(=O)n1-c1ccccc1Cl	-7	16	0	-4	-10	-9	/	/	/
CCC1CCCCN1CCCNC(=O)Cn1c(=O)c2cccn2c2cccnc21 (stereo not drawn)	20	-11	-7	69*	10	-20	24	2	15
O=C(OCCN1CCN(C2CN(Cc3cn(Cc4ccccc4Cl)nn3)S(=O)(=O)C2)CC1)c1cccs1 (stereo not drawn)	/	-15	16	/	/	/	/	/	/
Cc1ccc2nc(NC(=O)CCCc3nc4ccccc4s3)sc2c1	-77	-25	-35	0	-53	-73	/	/	/
C=CCNc1nc2c(c(=O)n(C)c(=O)n2C)n1Cc1ccc(F)cc1	4	33	20	54	-3	4	55*	20	26*
Cc1cccc(C(=O)N[C@H]2CC[C@@]34CCCN3C(=O)CCC[C@H]4[C@H]2C)c1	/	-10	/	/	/	/	/	/	/
c1ccc(-c2nnc(N3CCN(c4ccccn4)CC3)c3ccccc23)cc1	-11	-2	-12	61*	3	2	34	1	-12
COc1ccc(-n2c(-c3ccc(Br)cc3)c[n+]3c2CCCCC3)cc1	17	26	-22	88*	20	35	86*	41*	23
COC(=O)C1C(=O)C=C(Nc2ccc(F)cc2)CC1c1ccc(OC)cc1 (stereo not drawn)	-43	-11	-41	-26	-39	-29	/	/	/
CC(C)C[C@H](NC(=O)C1CC1)C(=O)N1CCC[C@H]1C(=O)NCc1ccccc1	/	7	-18	/	/	/	/	/	/
C=COCCCNc1ncnc2sc(-c3ccccc3)cc12	4	23	14	61*	-13	27	48*	39*	2
CC(NCC(O)COc1ccc(Br)cc1)c1ccccc1 (stereo not drawn)	-6	-21	-8	58*	1	2	14	2	-37
CCC1=Nc2cc(C(=O)NCc3ccco3)ccc2Sc2ccc(C)cc21	23	-74	14	57*	-5	16	62*	59*	7
COc1cc2c(cc1NC(=O)CSc1nnc(-c3cccc(Cl)c3)n1-c1ccccc1)oc1ccccc12	/	-16	5	/	/	/	/	/	/
CSC(=S)N/N=C(\C)c1ccccc1	-4	-20	-9	72*	11	-4	34	18	-5
CCCn1c(SCC(=O)Nc2nc(-c3ccc(OC)cc3)cs2)nc2c1c(=O)n(C)c(=O)n2C	-5	2	-31	59*	8	-12	51*	12	5
Cc1cccc(/C=N/Nc2cc(N3CCOCC3)nc(N3CCOCC3)n2)c1	-1	-8	8	60*	7	17	41	34*	-103
CSc1ccc(C(=O)C2CCCN(C(=O)CCn3cncn3)C2)cc1 (stereo not drawn)	-20	1	14	2	11	17	/	/	/
CCN(CC)C(=O)CC[C@@H]1CC[C@]2(CCCN(C(=O)c3ccccc3)C2)O1	/	4	-14	/	/	/	/	/	/
Cc1cc(C)n2c(SCCC(C)C)nnc2n1	-44	-15	-22	63*	-15	-10	-1	8	-41
SMILES	NR5A2 inv ag	COUP-TFII inh	NCOA2 inhibitor	Gli-Sufu block	NCOA1 inh	NCOA3 inh	Gli antag conf	Gli cytotox	Wnt3a counter
CCC(=O)Nc1cccc(-n2nnnc2SCC(=O)N2CCCCC2)c1	-38	-12	9	59*	-21	-17	7	15	1
CSc1ccc(CNCc2ccc3c(c2)OCO3)cc1	20	16	8	5	18	2	/	/	/
CC1CCC(C(C)C)C(OC(=O)Cn2c(-c3ccc(Br)cc3)[n+](C)c3ccccc32)C1 (stereo not drawn)	-3	24	16	70*!	3	9	70*	41*	-27
Cc1ccccc1CN1CCCCC(NC(=O)c2cccc(F)c2)C1=O (stereo not drawn)	/	5	-23	/	/	/	/	/	/
Cc1ccc(S(=O)(=O)N2C[C@@H]3CCCC[C@@H]3[C@@H](C)[C@H]2c2cn(Cc3ccccc3)c3ccccc23)cc1	7	-17	4	88*	-40	1	85*	32*	7
Cc1ccc(C)c(NC(=S)NC2CC3CCC(C2)N3Cc2ccco2)c1 (stereo not drawn)	17	23	-21	76*	-3	6	32	0	4
COC(=O)c1nnn(CC(=O)Nc2cccc(Cl)c2C)c1C(=O)OC	27	-17	-6	99*	11	12	18	-2	2
O=C(Cn1cnc([N+](=O)[O-])n1)c1ccccc1	19	-2	-9	24	1	6	/	/	/
CC(C)[C@H]1COCCS(=O)(=O)N1Cc1ccccc1-c1cccc2c1oc1ccccc12	-7	7	-9	93*	-10	18	24	7	-40
COc1cc2ccc(=O)oc2c(O[C@@H]2O[C@H](CO)[C@@H](O)[C@H](O)[C@H]2O)c1O	6	-2	-25	3	-19	8	22	6	-4
COc1cccc(OC)c1/C(O)=C(\C#N)c1nc2ccccc2[nH]1	29	11	6	51	1	-15	19	22	-7
CC(=O)c1c(C)[nH]c(C(=O)OCC(=O)Nc2cccc(S(=O)(=O)N(C)C)c2)c1C	17	-11	12	23	9	24	/	/	/
O=C1CC(N2CCCC2)=NC(=O)N1c1ccc(Br)cc1	/	-1	-16	/	/	/	/	/	/
CN(C)S(=O)(=O)c1ccc(NC(=O)Cc2ccc(S(=O)(=O)N3CCOCC3)s2)cc1	2	3	-1	22	-18	11	/	/	/
